Results filed as inconclusive are left out. Where a call stands in place of a potency, no number is given. A number with no mark means an inactive call. Activity calls are given as the source filed them. Calls come from the whole dose curve; as a rule, active = well fitted curve in the direction sought with a large enough effect; inconclusive = small, poorly fitted or top-dose-only effect, or another doubt; inactive = no such curve, though single readings can be large; an effect the other way counts as inactive or inconclusive.
Key:
[1] = molecular target: Rap guanine nucleotide exchange factor 3 (Homo sapiens) (UniProt O95398); assay: Confirmatory qHTS for antagonist of cAMP-regulated guanine nucleotide exchange factor 3 (EPAC1) (AID 1645880); conditions: EPAC1 Rap1B-BODIPY-GDP exchange, fluorescence; activity, negative = inhibition: at 115 µM (top of the series); note: nearly all actives have a fitted effect of over 55% in size
Chain of Rap guanine nucleotide exchange factor 3 (Homo sapiens) (O95398 whole entry, looked up): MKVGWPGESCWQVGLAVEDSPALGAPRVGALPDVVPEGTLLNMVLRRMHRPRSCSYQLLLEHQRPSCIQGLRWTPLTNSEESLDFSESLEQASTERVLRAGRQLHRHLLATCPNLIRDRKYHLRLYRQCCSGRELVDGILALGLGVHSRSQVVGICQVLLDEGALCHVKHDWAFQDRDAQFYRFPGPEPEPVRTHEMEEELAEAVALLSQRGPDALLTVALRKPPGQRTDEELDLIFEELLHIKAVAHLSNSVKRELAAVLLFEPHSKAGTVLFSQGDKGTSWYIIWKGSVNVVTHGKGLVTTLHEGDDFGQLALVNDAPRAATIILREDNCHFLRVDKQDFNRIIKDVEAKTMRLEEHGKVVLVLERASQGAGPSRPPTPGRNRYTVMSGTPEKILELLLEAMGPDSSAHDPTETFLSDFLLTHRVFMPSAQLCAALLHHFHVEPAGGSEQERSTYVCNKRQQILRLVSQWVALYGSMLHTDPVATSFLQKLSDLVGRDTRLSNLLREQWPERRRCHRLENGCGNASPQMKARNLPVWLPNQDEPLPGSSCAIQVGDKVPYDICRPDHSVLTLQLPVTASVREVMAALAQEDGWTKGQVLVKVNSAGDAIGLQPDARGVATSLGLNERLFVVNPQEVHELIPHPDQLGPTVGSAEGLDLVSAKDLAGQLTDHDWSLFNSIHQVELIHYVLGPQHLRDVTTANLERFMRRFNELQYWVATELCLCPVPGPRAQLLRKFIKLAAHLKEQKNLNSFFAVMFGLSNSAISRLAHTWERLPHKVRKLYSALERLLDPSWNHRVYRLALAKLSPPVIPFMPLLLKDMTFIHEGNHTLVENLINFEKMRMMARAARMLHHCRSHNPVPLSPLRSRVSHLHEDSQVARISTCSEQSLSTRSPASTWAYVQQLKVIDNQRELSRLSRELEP
Procedure, shortened: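 Nucleotide exchange uses 100 nM EPAC1, 250 nM RAP1B-BODIPY-GDP and 50 uM GDP, with compounds in a concentration-titration series. After 5 min at room temperature, fluorescence (480 nm ex/540 nm em) is read every 5 min for 30 min. Data are normalized to control ATA and DMSO.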

[2] = molecular target: Rap guanine nucleotide exchange factor 3 (Homo sapiens) (UniProt O95398); assay: Confirmatory qHTS for agonist of cAMP-regulated guanine nucleotide exchange factor 3 (EPAC1) (AID 1645881); note: nearly all actives have a fitted effect of over 75% in size;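 for activation: EPAC1 catalysed release of BODIPY-GDP from Rap1B seen as fluorescence loss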
[3] = molecular target: Rap guanine nucleotide exchange factor 4 (Homo sapiens) (UniProt Q8WZA2); assay: Confirmatory qHTS for agonist of cAMP-regulated guanine nucleotide exchange factor 4 (EPAC2) (AID 1645884);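 note: nucleotide exchange releases bodipy-GDP from Rap1 and this lowers its fluorescence; nearly all actives have a fitted effect of over 65% in size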
Chain of Rap guanine nucleotide exchange factor 4 (Homo sapiens) (Q8WZA2 whole entry, looked up): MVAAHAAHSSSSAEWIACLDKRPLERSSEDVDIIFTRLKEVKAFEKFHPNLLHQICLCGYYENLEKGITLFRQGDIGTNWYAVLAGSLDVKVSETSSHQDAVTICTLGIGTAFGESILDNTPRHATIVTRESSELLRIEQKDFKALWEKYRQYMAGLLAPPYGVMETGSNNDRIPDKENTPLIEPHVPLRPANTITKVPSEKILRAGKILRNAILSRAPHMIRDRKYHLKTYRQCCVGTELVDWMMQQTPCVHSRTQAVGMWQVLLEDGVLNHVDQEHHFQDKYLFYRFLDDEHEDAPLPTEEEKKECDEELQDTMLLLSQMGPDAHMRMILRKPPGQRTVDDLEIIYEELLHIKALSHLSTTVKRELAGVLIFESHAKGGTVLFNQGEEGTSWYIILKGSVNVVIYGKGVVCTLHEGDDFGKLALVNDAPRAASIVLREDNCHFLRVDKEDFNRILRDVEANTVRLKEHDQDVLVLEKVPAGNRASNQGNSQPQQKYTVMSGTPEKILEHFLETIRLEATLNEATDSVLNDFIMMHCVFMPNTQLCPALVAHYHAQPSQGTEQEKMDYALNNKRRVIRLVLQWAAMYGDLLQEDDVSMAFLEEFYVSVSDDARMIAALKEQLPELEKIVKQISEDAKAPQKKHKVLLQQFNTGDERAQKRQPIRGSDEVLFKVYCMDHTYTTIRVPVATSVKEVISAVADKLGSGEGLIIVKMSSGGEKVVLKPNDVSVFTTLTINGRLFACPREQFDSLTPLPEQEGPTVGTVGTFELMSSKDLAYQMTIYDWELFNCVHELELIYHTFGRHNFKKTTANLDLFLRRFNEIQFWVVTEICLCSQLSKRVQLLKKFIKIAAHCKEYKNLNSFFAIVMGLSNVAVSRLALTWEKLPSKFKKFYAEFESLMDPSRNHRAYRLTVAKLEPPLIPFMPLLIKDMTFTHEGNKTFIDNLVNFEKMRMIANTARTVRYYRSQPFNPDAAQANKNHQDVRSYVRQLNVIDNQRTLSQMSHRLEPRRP

[4] = molecular target: Rap guanine nucleotide exchange factor 4 (Homo sapiens) (UniProt Q8WZA2); assay: Confirmatory qHTS for antagonist of cAMP-regulated guanine nucleotide exchange factor 4 (EPAC2) (AID 1645885); note: nearly all actives have a fitted effect of over 25% in size
[5] = molecular target: Rap guanine nucleotide exchange factor 3 (Homo sapiens) (UniProt O95398); assay: Counterscreen qHTS for agonist of cAMP-regulated guanine nucleotide exchange factor 3 (EPAC1) (AID 1645889); note: nearly all actives have a fitted effect of over 40% in size
Procedure, shortened: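 Rap1B-BODIPY-GDP 250 nM + GDP 50 uM; cpds 7-pt, final 9.74 nM–152 uM (activator mode) or from 7.32 nM upwards (inhibitor mode); RT; FI 480/540 nm at 5 and 30 min, then ± cAMP, reread.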
Potency is the fitted concentration of half-maximal effect.

Structure (SMILES) | Potency [1] | Potency [2] | Potency [3] | Potency [4] | Potency [5] | activation [3] | activation [5]
CCN1CCN(C2=CC3=CC(=C(C#N)C#N)CCC3CC2)CC1 (stereo not given) | inactive | 79.4 µM (active) | 100 µM (active) | 67.5 µM (active) | 10 µM (active) | – | –
CCOC(=O)N1CCC2CC1c1cc(-c3cccc(OC)c3)ccc12 (stereo not given) | inactive | inactive | inactive | inactive | inactive | – | –
COC(=O)CSc1ncnc2scc(-c3ccccc3)c12 | inactive | inactive | – | inactive | – | -0.952% [at 17.1 µM, percent relative to cAMP agonist control] | 5.38% [at 30.8 µM]
CN1CCN(C2=CC3=CC(=C(C#N)C#N)CCC3CC2)CC1 (stereo not given) | inactive | 44.7 µM (active) | 56.2 µM (active) | 6.75 µM (active) | 14.1 µM (active) | – | –
Cc1cc(C(=O)Nc2ccon2)c(C)o1 | inactive | inactive | inactive | 84.9 µM (active) | inactive | – | –
CC1CC1c1ccc(/C=C(\C#N)C(=O)Nc2ccc(Cl)cc2)o1 (stereo not given) | inactive | inactive | inactive | inactive | inactive | – | –
COC(=O)Cc1c(C)c2ccc(OC(=O)c3ccco3)cc2oc1=O | inactive | inactive | – | inactive | – | 7.89% [at 17.1 µM, percent relative to cAMP agonist control] | 4.06% [at 30.8 µM]
CN1/C(=C/C=C/c2n(C)c3cc([N+](=O)[O-])c([N+](=O)[O-])cc3[n+]2C)C(C)(C)c2ccccc21 | 30.1 µM (active) | inactive | inactive | 42.6 µM (active) | inactive | – | –
Cc1ccc(S(=O)(=O)NC2CC(=O)N(c3ccc4c(c3)OCCO4)C2)cc1 (stereo not given) | inactive | inactive | – | inactive | – | 3.34% [at 17.1 µM, percent relative to cAMP agonist control] | 22.6% [at 30.8 µM]
Cc1ccc2oc(=O)n(CCCOc3ccccc3Cl)c2c1 | inactive | inactive | inactive | inactive | inactive | – | –
CCCC(=O)N=C1SC2CS(=O)(=O)CC2N1c1ccc(CC)cc1 (stereo not given) | inactive | inactive | – | inactive | – | -7.85% [at 17.1 µM, percent relative to cAMP agonist control] | -1.33% [at 30.8 µM]
CCOC(=O)c1c(-c2ccc(-c3ccccc3)cc2)csc1NC(=O)CCC(=O)O | 42.6 µM (active) | inactive | inactive | inactive | inactive | – | –
O=S(=O)(Nc1nc2ccccc2nc1Nc1cccc(S(=O)(=O)N2CCCCC2)c1)c1ccccc1 | 56.2 µM (active) | inactive | – | inactive | – | 6.04% [at 17.1 µM, percent relative to cAMP agonist control] | 25.8% [at 30.8 µM]
COc1cc(C(=O)NCC(=O)N/N=C(\C)Cc2ccccc2)cc(OC)c1OC | inactive | inactive | inactive | inactive | inactive | – | –
CCC(=O)N1c2ccc(S(=O)(=O)NCCc3ccc(C)cc3)cc2CC1C (stereo not given) | inactive | inactive | inactive | inactive | inactive | – | –
O=C1/C(=C/c2ccc(O)c(O)c2)SC(=S)N1Nc1ccccc1 | 16.9 µM (active) | inactive | inactive | inactive | inactive | – | –
Cc1cc(OC(C)C(=O)NCc2ccccn2)c2c(C)c(Cc3ccccc3)c(=O)oc2c1 (stereo not given) | 47.8 µM (active) | inactive | inactive | inactive | inactive | – | –
CC(=O)c1cccc(NC(=O)c2c(-c3ccccc3)c(-c3ccccc3)nn(C)c2=O)c1 | inactive | inactive | inactive | inactive | inactive | – | –
C=CCn1cc(C(=O)NCCCOC)c(=O)c2cc(S(=O)(=O)N(CC)CC)ccc21 | inactive | inactive | inactive | inactive | inactive | – | –
Cc1cc(C)c(Nc2cc(S(=O)(=O)O)c(N)c3c2C(=O)c2ccccc2C3=O)c(C)c1 | 30.1 µM (active) | inactive | inactive | 75.7 µM (active) | inactive | – | –
Cn1/c(=N\NC(=O)C2CCCCC2)sc2ccccc21 | inactive | inactive | inactive | inactive | inactive | – | –
CCC/C=C/c1ccc(CN2C(CC(C)C)C(=O)N(Cc3cn(CCC4OCCO4)nn3)CCS2(=O)=O)cc1 (stereo not given) | 37.9 µM (active) | inactive | inactive | 23.9 µM (active) | inactive | – | –
CCOc1cc(/C=C(\C#N)C(=O)Nc2cccc(C(=O)O)c2)cc(Br)c1OC(=O)c1ccc(OC)cc1 | 42.6 µM (active) | inactive | inactive | 12 µM (active) | inactive | – | –
CC(C)CC1C(=O)N(Cc2cn(Cc3ccco3)nn2)CCS(=O)(=O)N1Cc1ccc(-c2ccc(F)cc2)cc1 (stereo not given) | 84.9 µM (active) | inactive | inactive | 21.3 µM (active) | inactive | – | –
O=C(NCCS(=O)(=O)N1CCc2ccccc2C1)c1ccccc1 | inactive | inactive | inactive | inactive | inactive | – | –
